Test results taken from the supplement of paper PMC11732987, “Enantioselective OTUD7B fragment discovery through chemoproteomics screening and high-throughput optimisation” (Communications Chemistry, 2025).

Columns and labels:
Assay in all cases: log2 ratio of Biotin-Ahx-Ub-VS probe labelling (fragment/DMSO); higher = less target engagement (more negative = stronger competition), active = hit call of the paper (q ≤ 0.05, log2 ratio ≤ -1)
Conditions in all cases: compound concentration: 200 uM; treatment time: 3 h
[1] = molecular target: USP34 (UniProt Q70CQ2)
How it was run: (§1)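 Each value is an average log2 ratio of fragment to vehicle, tested by unpaired t-test. The underlying Spectronaut label-free quantities were global-median-normalised, and only proteins with ≥2 unique peptides were included. Triplicate HEK293T lysate samples (495 µg) were exposed to fragment at 200 µM or vehicle for 3 h, then to Biotin-Ahx-Ub-VS at 0.5 µM final for 1 h, before NeutrAvidin enrichment of labelled DUBs, LysC and trypsin digestion, and diaPASEF LC-MS/MS.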

[2] = molecular target: T1, USP36 (UniProt Q9P275)
T1 sequence (whole entry): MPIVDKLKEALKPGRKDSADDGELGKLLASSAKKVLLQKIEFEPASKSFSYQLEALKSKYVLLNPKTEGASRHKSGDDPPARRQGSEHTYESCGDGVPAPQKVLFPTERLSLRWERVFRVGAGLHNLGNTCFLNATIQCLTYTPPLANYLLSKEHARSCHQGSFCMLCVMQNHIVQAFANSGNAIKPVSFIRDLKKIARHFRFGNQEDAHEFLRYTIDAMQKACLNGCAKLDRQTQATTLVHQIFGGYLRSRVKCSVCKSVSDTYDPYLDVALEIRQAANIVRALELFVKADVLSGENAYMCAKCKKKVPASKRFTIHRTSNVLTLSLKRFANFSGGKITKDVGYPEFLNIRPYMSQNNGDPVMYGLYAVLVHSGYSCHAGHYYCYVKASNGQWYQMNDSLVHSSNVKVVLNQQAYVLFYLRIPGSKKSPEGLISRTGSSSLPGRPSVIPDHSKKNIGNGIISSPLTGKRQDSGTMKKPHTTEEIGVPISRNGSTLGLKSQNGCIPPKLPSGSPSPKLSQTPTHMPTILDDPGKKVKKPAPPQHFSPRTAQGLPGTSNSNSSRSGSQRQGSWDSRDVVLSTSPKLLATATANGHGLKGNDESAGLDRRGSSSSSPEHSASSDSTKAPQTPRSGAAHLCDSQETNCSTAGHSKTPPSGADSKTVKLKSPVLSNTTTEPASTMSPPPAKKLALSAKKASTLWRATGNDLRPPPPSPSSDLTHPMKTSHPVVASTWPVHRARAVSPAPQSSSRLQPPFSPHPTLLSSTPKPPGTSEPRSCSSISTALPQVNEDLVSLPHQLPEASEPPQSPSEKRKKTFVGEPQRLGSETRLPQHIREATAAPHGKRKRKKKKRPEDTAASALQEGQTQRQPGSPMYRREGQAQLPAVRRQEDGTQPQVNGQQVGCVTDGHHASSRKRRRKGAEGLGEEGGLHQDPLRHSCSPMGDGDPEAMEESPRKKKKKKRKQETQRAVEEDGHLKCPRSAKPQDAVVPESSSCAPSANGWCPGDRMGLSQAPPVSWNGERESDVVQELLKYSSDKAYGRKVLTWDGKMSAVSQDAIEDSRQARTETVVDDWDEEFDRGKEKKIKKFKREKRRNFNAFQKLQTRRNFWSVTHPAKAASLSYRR
How it was run: as §1

[3] = molecular target: T2, USP38 (UniProt Q8NB14)
T2 sequence (whole entry): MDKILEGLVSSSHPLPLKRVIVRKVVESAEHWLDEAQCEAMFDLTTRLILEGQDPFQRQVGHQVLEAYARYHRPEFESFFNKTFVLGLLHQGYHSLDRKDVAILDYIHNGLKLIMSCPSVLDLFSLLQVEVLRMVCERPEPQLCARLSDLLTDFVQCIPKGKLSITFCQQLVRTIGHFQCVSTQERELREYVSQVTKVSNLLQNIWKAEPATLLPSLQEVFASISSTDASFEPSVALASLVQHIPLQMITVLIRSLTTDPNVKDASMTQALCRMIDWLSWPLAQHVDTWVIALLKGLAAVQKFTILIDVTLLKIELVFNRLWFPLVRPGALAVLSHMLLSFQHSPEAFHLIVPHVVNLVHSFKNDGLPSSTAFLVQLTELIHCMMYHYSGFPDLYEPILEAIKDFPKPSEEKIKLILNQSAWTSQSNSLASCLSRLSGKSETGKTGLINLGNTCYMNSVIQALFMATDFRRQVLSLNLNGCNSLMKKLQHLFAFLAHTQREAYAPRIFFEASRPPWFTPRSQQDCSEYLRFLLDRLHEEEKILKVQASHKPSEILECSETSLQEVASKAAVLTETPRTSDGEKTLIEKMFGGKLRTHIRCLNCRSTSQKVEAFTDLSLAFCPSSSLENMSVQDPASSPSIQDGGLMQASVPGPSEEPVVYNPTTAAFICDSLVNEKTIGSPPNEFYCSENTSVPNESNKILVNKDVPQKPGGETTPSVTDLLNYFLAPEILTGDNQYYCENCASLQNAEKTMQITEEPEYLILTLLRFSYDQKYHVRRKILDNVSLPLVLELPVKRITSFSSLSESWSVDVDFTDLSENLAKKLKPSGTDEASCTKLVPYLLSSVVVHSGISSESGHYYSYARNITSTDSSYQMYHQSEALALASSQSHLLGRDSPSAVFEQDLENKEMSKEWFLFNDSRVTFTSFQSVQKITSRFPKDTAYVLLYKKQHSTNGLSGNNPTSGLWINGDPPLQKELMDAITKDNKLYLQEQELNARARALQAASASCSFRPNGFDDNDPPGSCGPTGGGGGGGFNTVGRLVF
How it was run: as §1

[4] = molecular target: T3, USP39 (UniProt Q53GS9)
T3 sequence (whole entry): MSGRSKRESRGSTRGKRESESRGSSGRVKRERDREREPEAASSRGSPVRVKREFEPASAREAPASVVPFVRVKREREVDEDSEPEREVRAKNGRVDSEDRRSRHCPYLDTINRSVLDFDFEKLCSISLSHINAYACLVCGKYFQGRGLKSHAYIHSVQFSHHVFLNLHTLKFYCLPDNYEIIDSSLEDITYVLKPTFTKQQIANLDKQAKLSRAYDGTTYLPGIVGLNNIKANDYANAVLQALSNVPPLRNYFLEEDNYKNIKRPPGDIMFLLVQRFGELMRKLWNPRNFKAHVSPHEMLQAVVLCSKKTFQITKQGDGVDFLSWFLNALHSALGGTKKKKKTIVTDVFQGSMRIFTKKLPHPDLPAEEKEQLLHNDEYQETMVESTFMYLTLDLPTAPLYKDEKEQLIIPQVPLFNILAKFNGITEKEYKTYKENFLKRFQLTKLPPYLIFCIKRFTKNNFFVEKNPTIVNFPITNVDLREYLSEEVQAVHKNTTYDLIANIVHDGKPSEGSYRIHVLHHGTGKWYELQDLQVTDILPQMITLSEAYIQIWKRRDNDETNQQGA
How it was run: as §1

[5] = molecular target: T4, USP4 (UniProt Q13107)
T4 sequence (whole entry): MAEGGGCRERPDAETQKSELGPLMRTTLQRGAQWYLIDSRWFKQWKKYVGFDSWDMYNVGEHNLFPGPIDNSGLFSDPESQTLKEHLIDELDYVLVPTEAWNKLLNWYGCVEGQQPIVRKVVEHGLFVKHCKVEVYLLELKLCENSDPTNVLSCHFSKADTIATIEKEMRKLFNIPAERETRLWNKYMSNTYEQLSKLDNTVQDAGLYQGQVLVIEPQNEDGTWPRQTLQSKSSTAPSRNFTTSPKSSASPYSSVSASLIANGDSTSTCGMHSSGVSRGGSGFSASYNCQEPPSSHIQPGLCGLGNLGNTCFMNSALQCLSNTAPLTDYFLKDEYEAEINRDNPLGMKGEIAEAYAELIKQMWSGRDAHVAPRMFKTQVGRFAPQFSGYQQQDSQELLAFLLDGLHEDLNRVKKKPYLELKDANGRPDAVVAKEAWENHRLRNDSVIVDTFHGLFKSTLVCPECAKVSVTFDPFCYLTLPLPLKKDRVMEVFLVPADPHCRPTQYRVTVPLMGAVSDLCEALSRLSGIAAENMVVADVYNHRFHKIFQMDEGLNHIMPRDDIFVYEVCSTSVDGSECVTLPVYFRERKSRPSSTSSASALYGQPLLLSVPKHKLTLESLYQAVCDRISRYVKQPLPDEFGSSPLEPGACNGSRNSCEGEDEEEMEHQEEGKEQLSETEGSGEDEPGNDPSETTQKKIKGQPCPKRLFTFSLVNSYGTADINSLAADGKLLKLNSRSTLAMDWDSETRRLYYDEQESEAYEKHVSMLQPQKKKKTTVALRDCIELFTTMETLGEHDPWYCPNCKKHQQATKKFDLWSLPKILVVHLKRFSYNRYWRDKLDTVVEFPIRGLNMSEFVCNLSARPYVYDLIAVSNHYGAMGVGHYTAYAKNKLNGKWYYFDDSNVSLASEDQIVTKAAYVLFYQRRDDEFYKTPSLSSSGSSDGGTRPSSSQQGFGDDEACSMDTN
How it was run: as §1

Measured: log2 ratio of Biotin-Ahx-Ub-VS probe labelling

Sequence of USP34 (Q70CQ2 whole entry, the tested form may be a part): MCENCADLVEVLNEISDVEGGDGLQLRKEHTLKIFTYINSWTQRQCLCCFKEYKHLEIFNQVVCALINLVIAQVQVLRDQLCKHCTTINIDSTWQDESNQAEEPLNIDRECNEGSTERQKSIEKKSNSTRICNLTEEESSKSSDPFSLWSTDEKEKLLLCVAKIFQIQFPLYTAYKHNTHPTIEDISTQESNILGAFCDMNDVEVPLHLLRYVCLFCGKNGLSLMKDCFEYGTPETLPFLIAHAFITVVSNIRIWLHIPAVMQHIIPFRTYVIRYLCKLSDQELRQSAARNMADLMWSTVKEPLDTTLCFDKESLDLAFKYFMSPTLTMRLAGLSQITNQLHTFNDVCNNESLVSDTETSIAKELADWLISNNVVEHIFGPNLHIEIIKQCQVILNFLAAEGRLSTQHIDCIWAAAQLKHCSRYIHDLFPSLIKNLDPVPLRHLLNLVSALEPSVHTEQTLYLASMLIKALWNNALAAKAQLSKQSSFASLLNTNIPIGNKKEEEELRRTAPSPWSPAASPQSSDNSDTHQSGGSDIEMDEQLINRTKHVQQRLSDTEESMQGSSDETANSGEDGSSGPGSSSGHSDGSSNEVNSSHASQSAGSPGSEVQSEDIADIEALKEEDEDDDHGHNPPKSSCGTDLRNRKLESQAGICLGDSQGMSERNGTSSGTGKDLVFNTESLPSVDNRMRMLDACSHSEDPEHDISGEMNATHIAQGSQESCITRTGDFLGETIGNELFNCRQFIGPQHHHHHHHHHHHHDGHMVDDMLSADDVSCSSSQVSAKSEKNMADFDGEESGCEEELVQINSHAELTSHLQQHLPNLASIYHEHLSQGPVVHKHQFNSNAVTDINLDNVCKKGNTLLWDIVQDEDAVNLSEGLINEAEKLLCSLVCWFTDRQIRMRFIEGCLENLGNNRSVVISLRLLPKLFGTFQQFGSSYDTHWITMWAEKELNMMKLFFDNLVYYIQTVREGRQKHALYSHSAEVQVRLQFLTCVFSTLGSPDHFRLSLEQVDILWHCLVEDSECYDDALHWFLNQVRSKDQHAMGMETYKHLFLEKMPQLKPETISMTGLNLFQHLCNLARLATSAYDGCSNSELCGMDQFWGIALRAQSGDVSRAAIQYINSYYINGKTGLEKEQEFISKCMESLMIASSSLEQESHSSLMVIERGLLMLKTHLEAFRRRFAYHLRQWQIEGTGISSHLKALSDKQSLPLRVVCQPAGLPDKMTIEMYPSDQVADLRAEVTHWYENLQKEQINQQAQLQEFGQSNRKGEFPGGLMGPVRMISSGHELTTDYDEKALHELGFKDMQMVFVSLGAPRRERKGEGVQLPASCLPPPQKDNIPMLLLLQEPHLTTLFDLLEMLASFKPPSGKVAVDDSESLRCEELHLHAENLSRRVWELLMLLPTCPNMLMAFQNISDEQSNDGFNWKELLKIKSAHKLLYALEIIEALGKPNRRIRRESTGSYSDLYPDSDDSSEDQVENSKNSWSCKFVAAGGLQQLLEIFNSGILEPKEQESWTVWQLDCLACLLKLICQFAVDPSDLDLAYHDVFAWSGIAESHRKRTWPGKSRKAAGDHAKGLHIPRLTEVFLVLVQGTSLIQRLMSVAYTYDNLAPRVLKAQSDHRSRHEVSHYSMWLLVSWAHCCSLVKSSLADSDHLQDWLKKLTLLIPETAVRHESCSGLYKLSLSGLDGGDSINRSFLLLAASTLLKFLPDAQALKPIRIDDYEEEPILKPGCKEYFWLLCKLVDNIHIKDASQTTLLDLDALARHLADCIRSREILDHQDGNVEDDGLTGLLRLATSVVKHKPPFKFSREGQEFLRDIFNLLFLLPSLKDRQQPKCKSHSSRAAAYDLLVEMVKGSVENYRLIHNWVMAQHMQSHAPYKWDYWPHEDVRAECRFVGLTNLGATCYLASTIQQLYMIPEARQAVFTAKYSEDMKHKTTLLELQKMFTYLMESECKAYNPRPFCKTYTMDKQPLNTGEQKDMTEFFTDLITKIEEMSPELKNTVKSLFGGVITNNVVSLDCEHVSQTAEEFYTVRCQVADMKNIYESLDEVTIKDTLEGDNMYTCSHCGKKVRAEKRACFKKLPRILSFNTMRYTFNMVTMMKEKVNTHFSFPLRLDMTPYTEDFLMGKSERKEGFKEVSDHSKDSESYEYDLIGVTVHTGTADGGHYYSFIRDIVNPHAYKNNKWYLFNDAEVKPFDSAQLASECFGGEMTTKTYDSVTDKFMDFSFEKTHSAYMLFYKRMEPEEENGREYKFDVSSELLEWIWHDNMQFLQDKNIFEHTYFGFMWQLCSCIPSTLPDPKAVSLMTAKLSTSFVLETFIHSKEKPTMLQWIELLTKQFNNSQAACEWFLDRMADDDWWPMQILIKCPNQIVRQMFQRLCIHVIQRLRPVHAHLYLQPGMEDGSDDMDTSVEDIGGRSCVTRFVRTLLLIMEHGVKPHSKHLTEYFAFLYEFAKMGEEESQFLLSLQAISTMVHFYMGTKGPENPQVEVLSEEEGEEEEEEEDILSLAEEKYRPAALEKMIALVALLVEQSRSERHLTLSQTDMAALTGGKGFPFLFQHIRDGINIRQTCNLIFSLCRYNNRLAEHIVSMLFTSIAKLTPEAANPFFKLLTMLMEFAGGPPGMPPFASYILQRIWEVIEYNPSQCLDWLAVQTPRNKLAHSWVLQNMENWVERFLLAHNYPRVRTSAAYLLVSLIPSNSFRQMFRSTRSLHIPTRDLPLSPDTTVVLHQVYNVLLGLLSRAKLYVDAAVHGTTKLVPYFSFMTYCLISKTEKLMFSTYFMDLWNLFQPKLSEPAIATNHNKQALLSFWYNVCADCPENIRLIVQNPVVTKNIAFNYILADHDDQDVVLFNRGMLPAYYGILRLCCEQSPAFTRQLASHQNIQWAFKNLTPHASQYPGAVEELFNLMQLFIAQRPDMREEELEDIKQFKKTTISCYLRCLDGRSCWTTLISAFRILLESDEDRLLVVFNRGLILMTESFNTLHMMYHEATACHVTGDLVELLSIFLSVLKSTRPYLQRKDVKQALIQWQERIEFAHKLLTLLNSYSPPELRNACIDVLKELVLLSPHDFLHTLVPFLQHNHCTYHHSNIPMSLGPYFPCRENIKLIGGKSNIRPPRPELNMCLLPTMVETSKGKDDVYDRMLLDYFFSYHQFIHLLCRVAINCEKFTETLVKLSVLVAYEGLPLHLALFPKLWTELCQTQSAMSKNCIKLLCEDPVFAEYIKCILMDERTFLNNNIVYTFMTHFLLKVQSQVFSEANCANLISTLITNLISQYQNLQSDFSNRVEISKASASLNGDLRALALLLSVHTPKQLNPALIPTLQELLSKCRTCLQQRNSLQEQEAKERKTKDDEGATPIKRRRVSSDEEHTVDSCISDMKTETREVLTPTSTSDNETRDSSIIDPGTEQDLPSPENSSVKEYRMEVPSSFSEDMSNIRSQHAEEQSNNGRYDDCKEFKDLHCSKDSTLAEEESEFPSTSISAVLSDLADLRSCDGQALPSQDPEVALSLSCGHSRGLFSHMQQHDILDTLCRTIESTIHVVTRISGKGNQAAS

Cc1cccc(C)c1NC(=O)CCl
inactive: [1] -0.0998 | [2] -0.33 | [3] -0.0307 | [4] 0.204 | [5] -0.132
